Assay [1] has as its target Nucleoprotein (Lymphocytic choriomeningitis virus (strain Armstrong)) (UniProt P09992). Kind of assay: qHTS for Inhibitors of the Functional Ribonucleoprotein Complex (vRNP) of Lymphocytic Choriomeningitis Arenaviruses (LCMV): LCMV Primary Screen - GLuc reporter signal (AID 1347086; calls by dose curve; also: nearly all actives have a fitted effect of over 70% in size; also: potency is read from the fitted curve at half-maximal effect). (Quantitative high-throughput screening tests each substance at several concentrations.)

The nature of assay [2]: qHTS for Inhibitors of the Functional Ribonucleoprotein Complex (vRNP) of Lymphocytic Choriomeningitis Arenaviruses (LCMV): Viability assay - alamar blue signal for LCMV Primary Screen (AID 1347085; calls by dose curve; tested in HEK293 reporter line; also: nearly all actives have a fitted effect of over 80% in size; also: potency is read from the fitted curve at half-maximal effect).
Assay [3] in a line: qHTS of pediatric cancer cell lines to identify multiple opportunities for drug repurposing: Primary screen for TC32 cells (AID 1347089). Also: nearly all actives have a fitted effect of over 60% in size. Also: potency is read from the fitted curve at half-maximal effect. The method in brief:
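Measured quantity: luminescence from CellTiter-Glo, reflecting metabolically active TC32 cells following 48 h of compound. Curves came straight from multi-point titrations, with 8 or 11 points in primary and 11 in confirmatory screening.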

Assay [4] can be described thus: qHTS of pediatric cancer cell lines to identify multiple opportunities for drug repurposing: Primary screen for DAOY cells (AID 1347090). Also: nearly all actives have a fitted effect of over 55% in size. Also: potency is read from the fitted curve at half-maximal effect. The method in brief: (§1)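 Viability measured as metabolically active cells via CellTiter-Glo luminescence following 48 hours of compound exposure, 11-point dilutions in confirmatory testing. 500-1,000 cells/well plated 5 hours before dosing; controls were DMSO and 2.3 µM bortezomib.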

A short description of assay [5]: qHTS of pediatric cancer cell lines to identify multiple opportunities for drug repurposing: Primary screen for SJ-GBM2 cells (AID 1347091). Also: potency is read from the fitted curve at half-maximal effect. The method in brief:
as §1

A short description of assay [6]: qHTS of pediatric cancer cell lines to identify multiple opportunities for drug repurposing: Primary screen for SK-N-MC cells (AID 1347093). Also: potency is read from the fitted curve at half-maximal effect. The method in brief: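 Metabolically active cells were quantified by ATP-dependent luminescence (CellTiter-Glo, 15 min at room temperature) following 48 h treatment. Cells had been plated at 500-1,000 per well and settled for 5 h beforehand.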

The nature of assay [7]: qHTS of pediatric cancer cell lines to identify multiple opportunities for drug repurposing: Primary screen for BT-37 cells (AID 1347094). Also: potency is read from the fitted curve at half-maximal effect. In a few lines:
(§2)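 Luminescence from CellTiter-Glo served as readout of metabolically active cells after 48 h compound exposure. Titrations: MIPE 11-point, from 0.78 nM; NPC 8-point, from 0.59 nM (final). Concentration-response curves came straight from the primary screen.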

The nature of assay [8]: qHTS of pediatric cancer cell lines to identify multiple opportunities for drug repurposing: Primary screen for NB-EBc1 cells (AID 1347095). Also: potency is read from the fitted curve at half-maximal effect. The method in brief:
as §2

A short description of assay [9]: qHTS of pediatric cancer cell lines to identify multiple opportunities for drug repurposing: Primary screen for U-2 OS cells (AID 1347096). Also: nearly all actives have a fitted effect of over 50% in size. Also: potency is read from the fitted curve at half-maximal effect. The method in brief: (§3)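 Viability after 48 h compound treatment at 37C, 500-1,000 cells/well, read as ATP luminescence with CellTiter-Glo. Primary screens used 11-point (MIPE, 0.78 nM-46 µM) or 8-point (NPC, 0.59 nM-46 µM) final concentrations; follow-up screens used 11-point dilutions.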

A short description of assay [10]: qHTS of pediatric cancer cell lines to identify multiple opportunities for drug repurposing: Primary screen for NB1643 cells (AID 1347099). Also: nearly all actives have a fitted effect of over 50% in size. Also: potency is read from the fitted curve at half-maximal effect. The method in brief:
as §2

Assay [11] is described as follows: qHTS of pediatric cancer cell lines to identify multiple opportunities for drug repurposing: Primary screen for LAN-5 cells (AID 1347100). Also: potency is read from the fitted curve at half-maximal effect. In a few lines:
as §3

Assay [12] in a line: qHTS of pediatric cancer cell lines to identify multiple opportunities for drug repurposing: Primary screen for BT-12 cells (AID 1347101). Also: nearly all actives have a fitted effect of over 25% in size. Also: potency is read from the fitted curve at half-maximal effect. In a few lines:
(§4)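 Cells (500-1,000/well) rested 5 h, then received compounds for 48 h; metabolically active cells were measured by CellTiter-Glo luminescence. Final concentrations spanned up to 46 µM (MIPE, 11-point) or 0.59 nM-46 µM (NPC, 8-point) in primary screens, 11-point in follow-ups.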

A short description of assay [13]: qHTS of pediatric cancer cell lines to identify multiple opportunities for drug repurposing: Primary screen for Rh18 cells (AID 1347102). Also: nearly all actives have a fitted effect of over 65% in size. Also: potency is read from the fitted curve at half-maximal effect. The method in brief: as §3
A short description of assay [14]: qHTS of pediatric cancer cell lines to identify multiple opportunities for drug repurposing: Primary screen for MG 63 (6-TG R) cells (AID 1347105). Also: nearly all actives have a fitted effect of over 50% in size. Also: potency is read from the fitted curve at half-maximal effect. The method in brief: as §2
Assay [15] is described as follows: qHTS of pediatric cancer cell lines to identify multiple opportunities for drug repurposing: Primary screen for control Hh wild type fibroblast cells (AID 1347106).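 Also: series mostly up to about 46 µM; a drop in luminescence marks cytotoxicity and a rise apparent proliferation; nearly all actives have a fitted effect of over 55% in size.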 The method in brief: as §3
The nature of assay [16]: qHTS of pediatric cancer cell lines to identify multiple opportunities for drug repurposing: Primary screen for A673 cells (AID 1347092). Also: nearly all actives have a fitted effect of over 45% in size. Also: potency is read from the fitted curve at half-maximal effect. In a few lines: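 Cells are plated, rested 5 h, dosed by pintool, incubated 48 h, then lysed with CellTiter-Glo and read by luminescence. DMSO is the neutral control; bortezomib at 2.3 uM final is the positive control.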
Assay [17] can be described thus: qHTS of pediatric cancer cell lines to identify multiple opportunities for drug repurposing: Primary screen for RD cells (AID 1347104). Also: nearly all actives have a fitted effect of over 55% in size. Also: potency is read from the fitted curve at half-maximal effect. In a few lines:
as §2

A short description of assay [18]: qHTS of pediatric cancer cell lines to identify multiple opportunities for drug repurposing: Primary screen for Saos-2 cells (AID 1347097). Also: nearly all actives have a fitted effect of over 40% in size. Also: potency is read from the fitted curve at half-maximal effect. The method in brief:
as §2

Assay [19] can be described thus: qHTS of pediatric cancer cell lines to identify multiple opportunities for drug repurposing: Primary screen for OHS-50 cells (AID 1347103). Also: nearly all actives have a fitted effect of over 40% in size. Also: potency is read from the fitted curve at half-maximal effect. The method in brief:
as §4

Assay [20] in a line: qHTS of pediatric cancer cell lines to identify multiple opportunities for drug repurposing: Primary screen for SK-N-SH cells (AID 1347098). Also: nearly all actives have a fitted effect of over 65% in size. Also: potency is read from the fitted curve at half-maximal effect. The method in brief:
as §4

Records with an inconclusive call do not appear. Active and inactive are the calls of the source. Unless noted, calls follow the shape of the dose curve; as a rule, active = well fitted curve in the direction sought with a large enough effect; inconclusive = small, poorly fitted or top-dose-only effect, or another doubt; inactive = no such curve, though single readings can be large; an effect the other way counts as inactive or inconclusive.

The results in this text go back to PubChem BioAssay (NCATS).

Chain of Nucleoprotein (Lymphocytic choriomeningitis virus (strain Armstrong)) (P09992 whole entry, looked up): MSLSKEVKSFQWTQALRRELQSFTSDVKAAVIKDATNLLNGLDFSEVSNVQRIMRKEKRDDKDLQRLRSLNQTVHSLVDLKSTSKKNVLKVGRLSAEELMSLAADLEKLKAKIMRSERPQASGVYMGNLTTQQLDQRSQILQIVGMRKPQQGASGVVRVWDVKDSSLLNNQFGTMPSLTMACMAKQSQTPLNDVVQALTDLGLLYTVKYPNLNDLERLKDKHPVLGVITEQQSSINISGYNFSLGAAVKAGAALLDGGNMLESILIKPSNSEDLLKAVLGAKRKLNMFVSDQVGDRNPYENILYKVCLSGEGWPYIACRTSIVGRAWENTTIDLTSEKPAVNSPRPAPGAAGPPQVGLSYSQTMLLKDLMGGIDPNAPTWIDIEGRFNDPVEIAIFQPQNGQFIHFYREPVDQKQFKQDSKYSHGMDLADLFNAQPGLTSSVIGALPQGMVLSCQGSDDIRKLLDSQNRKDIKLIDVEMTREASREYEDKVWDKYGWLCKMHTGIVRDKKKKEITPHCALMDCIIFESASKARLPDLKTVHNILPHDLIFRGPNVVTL

On to `N#CCNC(=O)c1ccc(-c2ccnc(Nc3ccc(N4CCOCC4)cc3)n2)cc1`, for which the Potency result in [1] is “inactive”.
The same measure, in the same setting: the value for `Nc1cc(C(F)(F)F)c(-c2cc(N3CCOCC3)nc(N3CCOCC3)n2)cn1` was 0.685 µM (active).
Take `C[C@]12CC[C@H]3[C@@H](CCC4=CC(=O)CC[C@@]43C)[C@H]1CC[C@H]2OC(=O)CCC1CCCC1`: the Potency is 6.11 µM (active) in assay [2] and 11.8 µM (active) in assay [6]. In addition, the Potency entry in [3], in assay [4], in [5], in assay [7], in assay [8] and in assay [9] was “inactive” throughout. The Potency entry in assay [10], in assay [11], in [12], in assay [13], in [14] and in assay [15] was “inactive” each time.
As to `c1ccc2c(-c3cnn4cc(-c5ccc(N6CCNCC6)cc5)cnc34)ccnc2c1`, the Potency result in [1] was “inactive”.
Same read-out and setting: the same measure for `Nc1nc(-c2nn(Cc3ccccc3F)c3ncccc23)nc(N)c1N1CCOCC1`: “inactive”.
For the compound `CC(C)Oc1cccc(NC(=O)c2ccccc2C(F)(F)F)c1`, the Potency entry in [2], in assay [3], in assay [4], in [16], in assay [7] and in assay [9] was “inactive” throughout. The Potency entry in [10], in assay [17], in assay [14] and in assay [15] was “inactive” in each case.
Regarding `CC(=O)O[C@@]12CO[C@H]1C[C@H](O)[C@@]1(C)C(=O)[C@H](O)C3=C(C)[C@@H](O)C[C@@](O)([C@@H](OC(=O)c4ccccc4)[C@@H]21)C3(C)C`, the Potency was 21.7 µM (active) in assay [2]; 9.3 µM (active) in [3]; 18.7 µM (active) in assay [4]; 1.48 µM (active) in [5]; 1.32 µM (active) in assay [6]; 2.64 µM (active) in [18]. Moreover, the Potency in assay [11] is 2640 nM (active); in assay [19] it was 1.72 µM (active). Also, the Potency entry in [9], in assay [10], in assay [13] and in [15] was “inactive” each time.
As for `COc1nn(CSP(=S)(OC)OC)c(=O)s1`, the Potency result in assay [2], in [3], in assay [9] and in [15] was “inactive” throughout.
As to `COC(=O)[C@]12CCC(C)(C)C[C@@H]1[C@@H]1C(=O)C=C3[C@@]4(C)C=C(C#N)C(=O)C(C)(C)[C@@H]4CC[C@@]3(C)[C@]1(C)CC2`, the Potency in assay [1] is 2.17 µM (active).
Consider `COCC1(CO)C(=O)C2CCN1CC2` (stereo not given), for which the Potency in [2] is 12.2 µM (active); in assay [3], 20.8 µM (active); in [4], 23.5 µM (active); in assay [5] it was 2.09 µM (active); in [6] it was 1.18 µM (active); in assay [7], 1.22 µM (active). For the same compound, the Potency in [8] is 264 nM (active); in assay [18] it was 8.33 µM (active); in assay [20] it was 1.08 µM (active); in assay [10] it was 5.9 µM (active); in assay [11] it was 833 nM (active); in assay [12], 21.7 µM (active). Besides, the Potency was 3.85 µM (active) in [19] and 18.7 µM (active) in assay [14]. The Potency entry in [9], in [13] and in [15] was “inactive” in each case.
In the case of `O=C(Nc1ccncc1)C(=O)c1cn(Cc2ccc(Cl)cc2)c2ccccc12`, the Potency was 0.0544 µM (active) in [2]; 0.0935 µM (active) in assay [4]; 0.0418 µM (active) in assay [5]; 0.0662 µM (active) in [6]; 0.217 µM (active) in assay [7]; 26.4 nM (active) in assay [8]. In addition, the values for the Potency in assay [18], in assay [12] and in [19] were 0.0372 µM (active), 0.137 µM (active) and 0.0863 µM (active), respectively. For the same compound, the Potency result in assay [13] and in assay [15] was “inactive” each time.
Turning to `CC(O)=C(C#N)C(=O)Nc1ccc(C(F)(F)F)cc1`, in assay [1], the Potency was 19.3 µM (active).
As to `CN[C@@H](C)C(=O)N[C@H]1CCCC[C@H]2CC[C@@H](C(=O)N[C@@H](c3ccccc3)c3cn(CCCCc4ccc(CCCCn5cc([C@@H](NC(=O)[C@@H]6CC[C@@H]7CCCC[C@H](NC(=O)[C@H](C)NC)C(=O)N76)c6ccccc6)nn5)cc4)nn3)N2C1=O`, in [1], the Potency entry is “inactive”.
On the same count and under the same terms, the same measure for `Cc1ccc(N)cc1O`: “inactive”; for `CNC(=O)c1cc(Oc2ccc(NC(=O)Nc3ccc(Cl)c(C(F)(F)F)c3)c(F)c2)ccn1`: “inactive”; for `COc1cc(Nc2ncc(F)c(Nc3ccc4c(n3)NC(=O)C(C)(C)O4)n2)cc(OC)c1OC`: “inactive”.
Take `COc1c(Cl)cc2c([nH]c3cnccc32)c1NC(=O)c1cccnc1C`: the Potency entry in assay [1] is “inactive”.
Take `O=S(=O)(N=Cc1c(O)ccc2ccccc12)c1cccs1`: the Potency entry in assay [1] was “inactive”.
On to `CCN1CCN(C(=O)Cc2ccc(Nc3ncc(F)c(Nc4ccc(C(=O)Nc5ccccc5Cl)cc4)n3)cc2)CC1`, for which the Potency in assay [2] was 6.85 µM (active); in assay [4] it was 3.72 µM (active); in assay [5], 2.35 µM (active); in [16] it was 2.96 µM (active); in assay [6] it was 5.26 µM (active); in assay [7], 12.2 µM (active). Besides, the Potency in assay [8] is 5260 nM (active); in assay [9], 7.43 µM (active); in assay [18] it was 4.69 µM (active); in assay [20], 21.5 µM (active); in [10], 5.9 µM (active); in assay [11], 469 nM (active). In addition, the Potency in assay [12] was 19.3 µM (active); in assay [13], 8.33 µM (active); in [19], 4.32 µM (active); in [17], 13.2 µM (active); in [14] it was 9.35 µM (active). The Potency result in assay [15] was “inactive”.
Consider `CCCS(=O)(=O)Nc1ccc(F)c(C(=O)c2c[nH]c3ncc(-c4ccc(Cl)cc4)cc23)c1F`, for which the Potency result in assay [1] is “inactive”.
The same measure, in the same setting: the value for `Fc1cc(-c2cccc3ncc(-c4cnn(C5CCNCC5)c4)nc23)cc(F)c1CN1CCOCC1` was “inactive”.
For the compound `CC(=O)Nc1ccc(OC[C@](C)(O)C(=O)Nc2ccc([N+](=O)[O-])c(C(F)(F)F)c2)cc1`, the Potency in assay [2] is 10.9 µM (active). The Potency entry in assay [3], in [4], in [5], in assay [16], in assay [7] and in assay [8] was “inactive” each time. Besides, the Potency result in [9], in [18], in assay [20], in assay [11], in assay [12] and in [13] was “inactive” throughout. Besides, the Potency entry in assay [19], in assay [14] and in assay [15] was “inactive” in each case.
For `CN(C)c1ccc(Nc2nc(N)n(C(=O)c3c(F)cccc3F)n2)cc1`, the Potency result in [1] is “inactive”.
The same measure, in the same setting: the same measure for `CO[C@@H]1[C@H](N(C)C(=O)c2ccccc2)C[C@H]2O[C@]1(C)n1c3ccccc3c3c4c(c5c6ccccc6n2c5c31)C(=O)NC4`: “inactive”.
Turning to `Clc1ccc2ncc(-c3cccc(NC4CNC4)n3)n2c1`, the Potency entry in [1] is “inactive”.
As to `COc1ccccc1[C@H](c1cccc2ccccc12)[C@@](C)(C#N)C(=O)N1CCC(c2cccc(C(F)(F)F)c2)CC1`, the Potency result in assay [1] is “inactive”.
